# Assay outcomes deposited in PubChem by National Center for Advancing Translational Sciences (NCATS).
# TDP1 cell CPT = growth inhibition of DT40 Tdp1-/-;hTDP1 cells with camptothecin (screen for TDP1 inhibitors); chicken DT40 Tdp1-/-;hTDP1 cells + 20 nM CPT, ATP luminescence, 48 h; Potency, µM (top dose mostly 46.2 µM), for inactives: top-dose activity change, negative = growth inhibition, hits mostly inhibitors; 420,000 tested, 12% active; AID 686979; further: potency means the concentration at half of the fitted maximal effect; nearly all actives have a fitted effect of over 55% in size
#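 Chicken DT40 Tdp1-/- cells complemented with human TDP1, 400 cells/well, exposed to compounds plus 20 nM camptothecin for at least 48 h at 37 C; viability read as ATP content by CellTiter-Glo luminescence.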
# TDP1 cell noCPT = qHTS for Inhibitors of human tyrosyl-DNA phosphodiesterase 1 (TDP1): qHTS in cells in absence of CPT; DT40 Tdp1-/- hTDP1 cells, no CPT, ATP luminescence, 48 h; Potency, µM (highest dose often 46.2 µM), inactives show at the top dose activity change, negative = growth inhibition, hits mostly inhibitors; 420,000 tested, 15% active; AID 686978, 2013; further: potency means the concentration at half of the fitted maximal effect; nearly all actives have a fitted effect of over 55% in size
#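 Growth of hTDP1-complemented DT40 Tdp1-knockout cells is measured by ATP luminescence after at least 48 hr compound exposure at 37 °C, with DMSO substituting for the 20 nM CPT used in the parallel screen.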
# IL-1B inflam inh = inhibitors of inflammasome signaling (IL-1 beta secretion); THP-1 LPS/ATP IL-1B secretion, AlphaLISA, 16 h; active compounds read low; activity change, % at 57.5 µM; 360,000 tested, 4.7% active; AID 743279; in the data active means activity change below about -50%; inconclusive means mostly about -30% to -49%
#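 Secreted IL-1B measured by AlphaLISA bead assay after 16 h compound exposure of THP-1 cells; compounds (final up to 57.5 uM) added 1 h before LPS (250 ng/mL) and ATP (1.25 mM) stimulation; lower signal means less secretion.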
# Giardia kill = Giardia lamblia killing; Giardia lamblia trophozoite viability; activity change, % at 7.66 µM, hits read low; 340,000 tested, 0.15% active; in the data active means activity change below about -80%; inconclusive means between about -30% and that limit;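 further: parasites exposed to compound for two days anaerobically before the ATP read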
#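 ATP-content bioluminescence gauges trophozoite survival. Cells (100/well) receive compound and incubate anaerobically for 48 hrs at 37 deg C; detection reagent follows for 15-30 min at room temperature.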
# TDP1 inh = blocks human tyrosyl-DNA phosphodiesterase 1; AID 485290; recombinant TDP1, AlphaScreen DNA substrate cleavage; 350,000 tested, 0.28% active; Potency, µM (top dose mostly 130 µM), for the others: top-dose activity change, negative = inhibition, actives largely listed as inhibitors; Q9NUW8; further: potency means the concentration at half of the fitted maximal effect; nearly all actives have a fitted effect of over 40% in size
# Target sequence (Q9NUW8 whole entry, looked up): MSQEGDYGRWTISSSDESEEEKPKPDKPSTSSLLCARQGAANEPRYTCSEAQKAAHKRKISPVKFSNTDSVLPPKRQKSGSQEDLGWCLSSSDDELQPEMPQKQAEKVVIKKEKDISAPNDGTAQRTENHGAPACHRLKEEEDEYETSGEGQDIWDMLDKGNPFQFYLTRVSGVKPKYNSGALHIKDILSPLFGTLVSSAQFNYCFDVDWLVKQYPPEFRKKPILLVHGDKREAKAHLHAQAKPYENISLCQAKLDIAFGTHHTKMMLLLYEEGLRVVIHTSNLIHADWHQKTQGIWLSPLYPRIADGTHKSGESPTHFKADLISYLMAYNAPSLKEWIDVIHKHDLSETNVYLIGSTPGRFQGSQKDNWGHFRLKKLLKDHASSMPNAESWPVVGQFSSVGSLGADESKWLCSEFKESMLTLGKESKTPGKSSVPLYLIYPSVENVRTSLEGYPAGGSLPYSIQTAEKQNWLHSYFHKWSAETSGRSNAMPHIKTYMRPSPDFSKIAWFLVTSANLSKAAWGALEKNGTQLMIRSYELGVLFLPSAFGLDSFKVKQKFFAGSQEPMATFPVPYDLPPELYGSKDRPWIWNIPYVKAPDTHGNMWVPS
#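 Here, a 5' biotin and 3' phosphotyrosine-FITC DNA oligonucleotide reports Tdp1 activity: intact substrate bridges AlphaScreen beads, while cleavage leaves a 3' phosphate and drops signal. All incubations at room temperature.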
# ELG1 repair inh = blocks ELG1-dependent DNA repair in HEK293T cells; AID 504467; Potency, µM (doses to about 46.1 µM), inactives show at the top dose activity change, negative = inhibition, most hits filed as inhibitors; 330,000 tested, 2.3% active; HEK293T ELG1-luciferase reporter, luminescence, 16 h; DNA damage induced by 5-fluorouridine; further: potency means the concentration at half of the fitted maximal effect; nearly all actives have a fitted effect of over 55% in size
#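 Reporter activity after DNA damage by 5-fluorouridine is monitored. Compound-treated cells incubate 16 hr at 37 °C, then ONE-Glo is added for 30 min before luminescence reading.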
# * hit, by the source's call; ? = inconclusive; · = no result shown; [ ] = another dose, or the depositor's remark. Most compounds without a hit are left out; they make up all but 19% or so of the library. Unless noted, the call rests on the fitted dose curve; in most records, active means well fitted curve in the direction sought with a large enough effect; inconclusive means small, poorly fitted or top-dose-only effect, or another doubt; inactive means no such curve, though single readings can be large; an effect the other way counts as inactive or inconclusive. On the % scale 0 is the no-effect control and ±100 the full control effect.
SMILES,TDP1 cell CPT,TDP1 cell noCPT,IL-1B inflam inh,Giardia kill,TDP1 inh,ELG1 repair inh
CN1CC[C@]23c4c5ccc(O)c4O[C@H]2[C@@H](O)C=C[C@H]3[C@H]1C5,-10%[92.5 µM],-25%[92.5 µM],·,·,·,·
C[C@@]12CCC(=O)C[C@@H]1CC[C@@H]1[C@@H]2CC[C@]2(C)C(=O)CC[C@@H]12,?,?,·,·,-7%[56.1 µM],·
CCCN1CCc2cccc3c2C1Cc1ccc(O)c(O)c1-3 (stereo not given),3.7µM*,-89%,·,·,5%,·
C=C1C([C@@]2(C)C(OC(C)=O)CC(=O)O[C@@](C)(COC(C)=O)C2CC(=O)OC)C(OC=O)C(OC(=O)C(OC(C)=O)C(C)CC)[C@]2(C)C(c3ccoc3)CC(=O)C12O (stereo not given in full),-4%,-10%,·,·,9%,·
N#Cc1cccc(NC(=O)c2sc3nc4c(cc3c2N)N2CCC4CC2)c1,4.1µM*,13µM*,·,·,0%,·
CCCCNC(=S)N(CCN(CC)CC)Cc1cc2cc3c(cc2[nH]c1=O)OCO3,?,15µM*,?,-14,·,-2%
CCOc1cc(CN2CCN(C(=O)Cc3ccccc3)CC2)ccc1OC,-25%,?,0,31,·,?
COc1cc2c(cc1OC)-c1c(OC)c(OC)c(OC)c3ccnc(c13)C2=O,4.1µM*,3.7µM*,?,-83*,0%,6.5µM*
COC[C@H]1OC(=O)c2coc3c2[C@@]1(C)C1=C(C3=O)[C@H]2CCC(=O)[C@@]2(C)C[C@H]1OC(C)=O,9.4µM*,?,·,·,13%[56.1 µM],·
COCc1cc(C)c(C#N)c(=S)[nH]1,1.2µM*,0.82µM*,36,1,3%,9%
O=C(O)c1ccc(/C=C/c2nc3ccccc3c(=O)n2-c2ccc(Br)cc2)cc1,-29%,?,?,-17,0%,-12%
COC(=O)C1=C(c2cccc(OCc3ccccc3)c2)C[C@@H]2CC[C@H]1N2C(=O)NCc1ccc2[nH]ccc2c1,?,?,0,-15,4%,?
COc1cccc(N2CCN(c3c4c(nc5nncn35)CCC4)CC2)c1,23µM*,8.2µM*,·,·,7%,·
Cc1cccc(Cn2c(=O)n(Cc3ccc(C(=O)NC4CCN(Cc5ccccc5)CC4)cc3)c(=O)c3ccccc32)c1,4.1µM*,3.3µM*,·,·,4%,·
CC(C)CCCn1c(O)c(/C=C2/C=CC=N2)c(=O)[nH]c1=O,5.8µM*,5.2µM*,-18,2,5%,?
OC1(c2ccccc2)CCNC2CCCCC21 (stereo not given),18µM*,?,-21,23,·,22%
O=C(COc1ccccc1)N1CCN(C/C=C/c2ccccc2)CC1,16µM*,21µM*,-13,17,-2%,-22%
Oc1cc[c]([Hg][Cl])cc1,0.3µM*,0.27µM*,·,·,·,·
COc1ccc2c(c1OC)C(=O)O[C@@H]2C1c2cc3c(cc2CCN1C)OCO3 (stereo not given in full),4%,-13%,·,·,4%,·
CN1C2CCC1CC(OC(=O)c1ccc(Cl)cc1)C2 (stereo not given),?,?,-8,-17,-12%,-11%
CC(C)C[C@H](NC(=O)[C@H](Cc1ccccc1)NC(=O)CNC(=O)[C@@H](COC(C)(C)C)NC(=O)[C@@H](N)Cc1ccc(O)cc1)C(=O)N[C@H](C(=O)O)[C@@H](C)OC(C)(C)C,·,·,·,·,11%,·
CC[C@@H](CO)NC(=O)[C@H]1C=C2c3cccc4c3c(cn4C)C[C@H]2N(C)C1,8.4µM*,13µM*,·,·,11%[56.1 µM],·
CCOc1cccc(C2NCc3ccccc3-n3cccc32)c1O (stereo not given),?,?,-6,-3,8%,-1%
CC(C)c1ccc(NC(=O)c2ccc3c(c2)CCN3S(=O)(=O)c2ccccc2)cc1,4.6µM*,5.8µM*,·,·,7%,·
CCCc1[nH]nc2c1C(c1ccc(OC)c(Cn3nnc4ccccc43)c1)C(C#N)=C(N)O2 (stereo not given),26µM*,?,2,-9,2%,·
SMILES,TDP1 cell CPT,TDP1 cell noCPT,IL-1B inflam inh,Giardia kill,TDP1 inh,ELG1 repair inh
CCC(c1nnnn1-c1ccc2c(c1)OCCO2)N1CCC(n2c(=O)[nH]c3ccccc32)CC1 (stereo not given),10µM*,9.2µM*,-20,·,·,·
CCCCn1c(C)c(C(=O)OCC)c2c(CN3CCCC3)c(O)ccc21,18µM*,12µM*,-79*,38,·,-27%
CCOc1ccc(CCNC(=O)c2ccc(CS(=O)(=O)c3ccccc3C)o2)cc1OCC,?,15µM*,·,·,2%,·
CCCCCn1c(=O)c(C(=O)NCc2ccncc2)c(O)c2ccccc21,?,?,92,-2,-5%,-29%
CC1(C)[C@H](C=C(Cl)Cl)[C@H]1C(=O)OCc1c(F)c(F)cc(F)c1F,30%,-4%,·,·,·,·
COc1ccc(Cn2c(O)c(C=Nc3c(C)n(C)n(-c4ccccc4)c3=O)c(=O)[nH]c2=O)cc1,?,-1%,5,-23,3%,-16%
N[C@]1(C(=O)O)CC[C@@H](C(=O)O)C1 (racemic),8%,-21%,·,·,-9%,·
C[C@H]1O[C@@H](O[C@H]2CC[C@@]3(C)[C@H](CC[C@@H]4[C@@H]3C[C@@H](O)[C@]3(C)[C@@H](C5=CC(=O)OC5)CC[C@]43O)C2)C[C@H](O)[C@@H]1O[C@H]1C[C@H](O)[C@H](O[C@H]2C[C@H](O)[C@H](O[C@@H]3O[C@H](CO)[C@@H](O)[C@H](O)[C@H]3O)[C@@H](C)O2)[C@@H](C)O1,1.3µM*,0.94µM*,·,·,·,·
O=c1[nH]sc2cc(F)ccc12,1.8µM*,2.3µM*,-108*,?,6%,8%
O=C(COc1ccccc1)N1CCN(Cc2c[nH]c3ccccc23)CC1,3.7µM*,8.2µM*,8,22,-6%,-22%
COC(=O)C1=C(c2ccc(C(C)=O)cc2)C[C@@H]2CC[C@H]1N2C(=O)N1CCOCC1,-22%,?,13,0,3%,25%
Cc1ccc(C(C)C)c(OCC(=O)N2CCN(Cc3nc4cc([N+](=O)[O-])ccc4n3C)CC2)c1,1%,-3%,3,-7,5%,21µM*
CCCC1=Nc2cc(C(=O)NCCc3ccc(OC)cc3OC)ccc2Sc2ccccc21,18µM*,?,·,·,2%,·
CC(=O)OC1C(O)C2=C3C4(C)C1C(C)(C)C(=O)CC4C3(O)C(OC(C)=O)C1(CC1C)C2=O (stereo not given),5.8µM*,7.3µM*,-121*,·,·,·
CCOC(=O)[C@]12Cc3cc(Cl)ccc3[C@H]1N(C1CCCCC1)C(=O)c1ccccc12,2.3µM*,2.3µM*,-114*,·,·,·
O=C(COc1ccc(Cl)cc1)N1CCN(C/C=C/c2ccccc2)CC1,?,?,-75*,16,0%,-13%
C[C@@]12CCC(O)C[C@H]1CCC1C2CC[C@]2(C)C(=O)CCC12 (stereo not given in full),?,?,·,·,3%,·
COC(=O)[C@@]1(C)CC[C@]2(C)CC[C@@]3(C)C(=CC(=O)C4[C@@]5(C)CC[C@H](O)C(C)(C)[C@@H]5CC[C@]43C)[C@H]2C1 (stereo not given in full),-28%,?,6,14,2%,?
CN(C)CCN=Cc1c(O)n(-c2cccc(C(F)(F)F)c2)c(=O)[nH]c1=O,-3%,0%,15,8,5%,13%
CC(C1OC(C)(C)C(O)C1O)C1CC[C@@]2(C)C3=CCC4C(C)(C)C(=O)CC[C@]4(C)C3CC[C@@]12C (stereo not given in full),?,?,·,·,13%[56.1 µM],·
